Laboratory results as given in PubChem BioAssay (NCATS).
Records with an inconclusive call do not appear. Entries that show only a call come without a potency. Calls of active or inactive are those of the source. Calls come from the whole dose curve; as a rule, active = well fitted curve in the direction sought with a large enough effect; inconclusive = small, poorly fitted or top-dose-only effect, or another doubt; inactive = no such curve, though single readings can be large; an effect the other way counts as inactive or inconclusive.

What was measured:
[1] = tested on: Zika virus NS2B-NS3 protease; assay: Primary screen GU AMC qHTS for Zika virus inhibitors (AID 1347154); note: nearly all actives have a fitted effect of over 70% in size
Outline: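 Unlinked Zika NS2B hydrophilic domain–NS3 protease complex at 25 nM in 10 mM Tris-HCl pH 8.0, 0.01% Tween 20, with an AMC peptide substrate. Fluorescence change (340/450 nm) over 15 min at room temperature, normalized to controls, fitted to 4-parameter Hill.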

[2] = tested on: Zika virus NS2B-NS3 protease (unlinked complex); assay: Primary screen GU Rhodamine qHTS for Zika virus inhibitors: Unlinked NS2B-NS3 protease assay (AID 1347159); note: nearly all actives have a fitted effect of over 60% in size; note: potency is the fitted concentration of half-maximal effect
Outline: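 In dose–response format, inhibition of unlinked protease (25 nM) was measured with 1.5 microM bis-peptide Rhodamine110 substrate. Aprotinin served as the intraplate control.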

[3] = tested on: Zika virus NS2B-NS3 protease (linked construct); assay: Primary screen NINDS Rhodamine qHTS for Zika virus inhibitors (AID 1347160); note: nearly all actives have a fitted effect of over 55% in size; note: potency is the fitted concentration of half-maximal effect
Outline: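 Each compound, titrated, sat 15 min with 25 nM linked protease before 1.5 microM Rhodamine110 substrate went in. Fluorescence gain over the next 15 min, in pH 8.0 Tris with Tween 20, gave Hill-fitted curves.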

[4] = Confirmatory screen GU Rhodamine qHTS for Zika virus inhibitors qHTS (AID 1347157); settings: purified enzyme assay, Rhodamine110 substrate fluorescence, 15 min; note: potency is the fitted concentration of half-maximal effect; nearly all actives have a fitted effect of over 70% in size
Outline: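 Noncovalent NS2B hydrophilic domain/NS3 protease complex (25 nM final) in 10 mM Tris-HCl pH 8.0, 0.01% Tween 20, preincubated 15 min with compounds (up to 114 microM), then 1.5 microM Rhodamine110 substrate. Fluorescence change over 15 min fitted to 4-parameter Hill.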

[5] = Confirmatory screen NINDS Rhodamine qHTS for Zika virus inhibitors (AID 1347161); note: potency is the fitted concentration of half-maximal effect; nearly all actives have a fitted effect of over 60% in size
Outline: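 Aprotinin served as in-plate control. Conditions: 25 nM linked NS2B-NS3, pH 8.0 Tris buffer, titrated compounds, 15 min preincubation and 15 min reaction with 1.5 microM Rhod110 substrate at room temperature.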

[6] = Tertiary RLuc qRT-PCR qHTS assay for Zika virus inhibitors (AID 1347169); note: top concentration of the series differs between compounds; nearly all actives have a fitted effect of over 55% in size
Outline: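 Vero cells (1,000/well) infected with recombinant ZIKV-RLuc (Cambodian) at MOI 1-2 after compound addition, 48-72 hrs at 37 degrees C. Live-cell Renilla luciferase substrate added; luminescence read after 1-1.5 hrs.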

[7] = biological target: Lysine-specific demethylase 5B (Homo sapiens) (UniProt Q9UGL1); assay: Optimization screen for KDM5B Histone Demethylases FDH coupled qHTS against the LOPAC library (AID 1347166)
Chain of Lysine-specific demethylase 5B (Homo sapiens) (Q9UGL1 whole entry, looked up): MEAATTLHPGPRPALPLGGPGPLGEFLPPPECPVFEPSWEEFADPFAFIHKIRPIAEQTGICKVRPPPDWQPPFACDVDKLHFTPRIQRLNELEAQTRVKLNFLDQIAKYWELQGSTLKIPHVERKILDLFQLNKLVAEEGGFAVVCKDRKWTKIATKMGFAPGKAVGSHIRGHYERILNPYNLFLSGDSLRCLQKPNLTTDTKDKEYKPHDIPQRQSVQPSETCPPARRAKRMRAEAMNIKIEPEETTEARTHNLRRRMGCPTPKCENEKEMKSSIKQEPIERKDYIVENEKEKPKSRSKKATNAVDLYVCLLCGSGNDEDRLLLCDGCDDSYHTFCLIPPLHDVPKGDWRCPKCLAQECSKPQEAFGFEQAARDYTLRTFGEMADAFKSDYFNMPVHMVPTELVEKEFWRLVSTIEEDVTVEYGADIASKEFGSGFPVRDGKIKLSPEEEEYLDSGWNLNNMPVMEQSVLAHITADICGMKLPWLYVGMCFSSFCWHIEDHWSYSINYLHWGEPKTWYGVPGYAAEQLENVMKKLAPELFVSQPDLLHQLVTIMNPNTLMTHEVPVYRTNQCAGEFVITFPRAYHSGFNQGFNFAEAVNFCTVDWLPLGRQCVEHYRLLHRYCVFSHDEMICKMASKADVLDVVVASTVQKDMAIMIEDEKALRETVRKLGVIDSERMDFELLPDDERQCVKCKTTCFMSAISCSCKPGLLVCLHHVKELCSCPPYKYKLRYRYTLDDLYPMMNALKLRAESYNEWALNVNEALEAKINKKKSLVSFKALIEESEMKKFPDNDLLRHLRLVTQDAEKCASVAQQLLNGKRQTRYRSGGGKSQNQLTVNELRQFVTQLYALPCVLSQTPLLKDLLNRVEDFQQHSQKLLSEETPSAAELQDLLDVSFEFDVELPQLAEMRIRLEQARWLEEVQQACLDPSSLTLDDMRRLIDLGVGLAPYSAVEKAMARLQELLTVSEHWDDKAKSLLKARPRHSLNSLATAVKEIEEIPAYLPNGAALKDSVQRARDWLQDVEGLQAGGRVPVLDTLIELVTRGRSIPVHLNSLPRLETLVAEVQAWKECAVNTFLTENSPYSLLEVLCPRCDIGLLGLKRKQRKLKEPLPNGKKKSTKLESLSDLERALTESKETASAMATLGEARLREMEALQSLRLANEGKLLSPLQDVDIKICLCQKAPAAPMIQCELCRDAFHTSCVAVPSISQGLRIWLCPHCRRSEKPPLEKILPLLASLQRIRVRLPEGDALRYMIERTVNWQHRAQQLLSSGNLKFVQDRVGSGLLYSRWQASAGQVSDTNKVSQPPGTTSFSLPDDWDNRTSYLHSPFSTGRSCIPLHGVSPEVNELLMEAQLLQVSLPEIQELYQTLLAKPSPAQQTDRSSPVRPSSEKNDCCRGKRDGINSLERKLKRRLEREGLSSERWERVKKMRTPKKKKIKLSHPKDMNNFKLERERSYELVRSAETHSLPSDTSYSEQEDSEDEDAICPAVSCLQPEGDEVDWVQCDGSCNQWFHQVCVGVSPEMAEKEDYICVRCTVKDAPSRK
Outline: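 KDM5BDeltaAP (200nM final) in 50mM HEPES pH 7.5, 0.01% Tween-20 was preincubated with compound for 10 min at room temperature. A substrate mix of 12.5uM H3K4Me3, 25uM a-ketoglutarate, ascorbate, Fe2+, NAD+ and formaldehyde dehydrogenase was then added. NADH fluorescence (340/450 nm) was read initially and after 30 min.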

[8] = Panc-1005 Cancer Cell Toxicity qHTS against the NCATS CANVASS Library (AID 1347349); note: potency is the fitted concentration of half-maximal effect; nearly all actives have a fitted effect of over 60% in size
Outline: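 ATP content after 72 h treatment, detected by CellTiter-Glo luminescence (15min room-temperature development), reflects cell viability. Wells contained 1000 cells and received compounds at 11 concentrations.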

[9] = SW1088 Cancer Cell Toxicity qHTS against the NCATS CANVASS Library (AID 1347350); settings: SW1088 viability, CellTiter-Glo luminescence, 72 h; note: potency is the fitted concentration of half-maximal effect; nearly all actives have a fitted effect of over 75% in size
From the text: Natural products and their derivatives continue to be wellsprings of nascent therapeutic potential. However, many laboratories have limited resources for biological evaluation, leaving their previously isolated or synthesized compounds largely or completely untested. To address this issue, the Canvass library of natural products was assembled (https://tripod.nih.gov/canvass), in collaboration with academic and industry researchers, for quantitative high-throughput screening (qHTS) across a diverse set of cell-based and biochemical assays. The pure (>85% purity by liquid chromatography/mass spectrometry [LC/MS]) Canvass library of 346 natural products were submitted by 45 academic laboratories and companies around the world. […] The library was formatted into 1536-well plates and evaluated in 50 qHTS (in an 11-pnt concentration series) bioassays with broad scope of disease-relevant mechanisms. The resulting data set from 50 different assays was then systematically analyzed to identify overall trends and specific natural products with interesting biological activities. […]
Cancer Cell Toxicity protocol for cell lines COV-362, OV-KATE, OV-SAHO, UWB1.289, UWB1.289-WTBRCA1, HEK-293, HPAF-II, Panc-1005, SW1088, or U-118MG. […] Luminescence signal was acquired via the ViewLux plate reader (PerkinElmer) using a clear filter, 2 second exposure and 2x binning settings.

Cc1ccc(O)c(C(CCN(C(C)C)C(C)C)c2ccccc2)c1 (stereo not given)
Potency [1]: inactive

C[C@H]1[C@@H](OC(=O)CCC(=O)O)O[C@@H]2O[C@@]3(C)CC[C@@H]4[C@H](C)CC[C@@H]1[C@@]24OO3
Potency [1]: inactive
Potency [2]: inactive
Potency [3]: inactive

CCCCOc1ccc(C(=O)Nc2ccc(F)cc2F)cc1
Potency [1]: inactive
Potency [2]: inactive
Potency [3]: inactive

CCN(CC)CCNC(=O)c1c(C)[nH]c(C=C2C(=O)Nc3ccc(F)cc32)c1C
Potency [1]: inactive

C[N+]1(C)[C@@H]2C[C@@H](OC(=O)C(O)(c3cccs3)c3cccs3)C[C@H]1[C@@H]1O[C@@H]12
Potency [1]: inactive
Potency [2]: inactive
Potency [3]: inactive

NC1=N[C@H]2[C@H](CS[C@H]2CCCCC(=O)O)N1
Potency [1]: inactive

Cn1cc(CNCC2CCN(c3ncc(C(=O)NO)cn3)CC2)c2ccccc21
Potency [1]: inactive

CS(=O)(=O)N1CCc2c(-c3cnc(N)nc3)nc(N3CCOCC3)nc21
Potency [1]: inactive
Potency [2]: inactive
Potency [3]: inactive

N#Cc1cc(NC(=O)Nc2nnc(-c3ccncc3)s2)ccc1-c1cn[nH]c1
Potency [1]: inactive

Cc1onc(-c2ccccc2)c1C(=O)N[C@@H]1C(=O)N2[C@@H](C(=O)O)C(C)(C)S[C@@H]12
Potency [1]: inactive

CN(C)CC(=O)N1CCC(c2ccc(NC(=O)c3ncc(C#N)[nH]3)c(C3=CCCCC3)c2)CC1
Potency [1]: inactive
Potency [4]: 12.4 µM (active)
Potency [3]: inactive
Potency [5]: 9.87 µM (active)
Potency [6]: inactive

Cc1cnc(Nc2ccc(CN3CCOCC3)cc2)nc1Nc1cccc(S(=O)(=O)NC(C)(C)C)c1
Potency [1]: inactive
Potency [2]: inactive
Potency [3]: inactive

Nc1ccc(C(=O)Nc2cccc(-c3nc(N4CCOCC4)c4oc5ncccc5c4n3)c2)cn1
Potency [3]: inactive

CCc1nc(-c2cccc(C)c2)c(-c2ccnc(NC(=O)c3ccccc3)c2)s1
Potency [2]: inactive
Potency [3]: inactive

C[C@H](O)[C@@H]1C(=O)N2C(C(=O)O)=C(S[C@@H]3CN[C@H](CNS(N)(=O)=O)C3)[C@@H](C)[C@@H]12
Potency [1]: inactive
Potency [2]: inactive
Potency [3]: inactive

CN1CCc2c(c3ccccc3n2Cc2ccc(C(=O)NO)cc2)C1
Potency [1]: inactive
Potency [2]: inactive
Potency [3]: inactive

c1ccc2c(Oc3nc(Nc4ccc(N5CCOCC5)cc4)c4ncn(C5CCCCC5)c4n3)cccc2c1
Potency [1]: inactive
Potency [2]: inactive
Potency [3]: inactive

C=CC(=O)Nc1ccc2ncnc(Nc3ccc(OCc4cccc(F)c4)c(Cl)c3)c2c1
Potency [2]: 44.7 µM (active)

Cc1coc2c1C(=O)C(=O)c1c-2ccc2c(C)cccc12
Potency [2]: 35.5 µM (active)
Potency [3]: 25.1 µM (active)

Cc1cncc2cccc(S(=O)(=O)N3CCCN(C(=O)CN)C[C@@H]3C)c12
Potency [1]: inactive
Potency [2]: inactive
Potency [3]: inactive

Cn1cnc2c(F)c(Nc3ccc(Br)cc3F)c(C(=O)NOCCO)cc21
Potency [1]: inactive
Potency [2]: inactive
Potency [3]: inactive

CC(O)(C#Cc1ccc2c(c1)N(c1nc(N)ncc1Cl)CC2)c1nccs1 (stereo not given)
Potency [3]: inactive

COc1cc(CCc2cc(NC(=O)c3ccc(N4C[C@@H](C)N[C@@H](C)C4)cc3)n[nH]2)cc(OC)c1
Potency [1]: inactive
Potency [2]: inactive
Potency [3]: inactive

O=C(O)c1ccc(Nc2ncc3c(n2)-c2ccc(Cl)cc2C(c2c(F)cccc2F)=NC3)cc1
Potency [2]: 8.91 µM (active)

Cn1cc(-c2ccc3ncc(Cc4ccc5ncccc5c4)n3n2)cn1
Potency [1]: inactive
Potency [2]: inactive
Potency [3]: inactive

Cc1ncc(-c2ccnc(Nc3ccc(S(C)(=O)=O)cc3)n2)n1C(C)C
Potency [2]: inactive
Potency [3]: inactive

FC(F)(F)c1ccc(Nc2nc3ccc(Oc4ccnc(-c5ncc(C(F)(F)F)[nH]5)c4)cc3[nH]2)cc1
Potency [1]: inactive
Potency [3]: inactive

OCCNC1CCCc2c1[nH]c1ccc(-c3ccccc3)cc21 (stereo not given)
Potency [1]: inactive
Potency [2]: inactive
Potency [3]: inactive

CN[C@H](CC(C)C)C(=O)N[C@H]1C(=O)N[C@@H](CC(N)=O)C(=O)N[C@@H]2C(=O)N[C@H]3C(=O)N[C@H](C(=O)N[C@H](C(=O)O)c4cc(O)cc(O)c4-c4cc3ccc4O)[C@H](O)c3ccc(c(Cl)c3)Oc3cc2cc(c3O[C@@H]2O[C@H](CO)[C@@H](O)[C@H](O)[C@@H]2O[C@H]2C[C@](C)(N)[C@H](O)[C@H](C)O2)Oc2ccc(cc2Cl)[C@H]1O
Potency [1]: inactive
outcome [7]: inactive

CCOc1cc2c(c(F)c1OCC)C(=N)N(CC(=O)c1cc(N3CCOCC3)c(OC)c(C(C)(C)C)c1)C2
Potency [1]: inactive
Potency [2]: inactive
Potency [3]: inactive

C=C(C)[C@@H]1CC[C@]2(C(=O)O)CC[C@]3(C)[C@H](CC[C@@H]4[C@@]5(C)CC[C@H](O)C(C)(C)[C@@H]5CC[C@]43C)[C@@H]12
Potency [3]: 6.21 µM (active)
Potency [8]: 18.8 µM (active)
Potency [9]: 4.73 µM (active)
